Rows were chosen to be rich in hits. Some 2.9% of all compounds tested hit in one or more screens of this group.
PAFAH2 FP inh: inhibitors of human PAFAH2. AID 492956. 0.99% of 340,000 active. Q99487. inhibition, % at 3.39 µM. recombinant PAFAH2, FP-rhodamine activity probe, fluorescence polarization;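 active = inhibition above the mean over all tested compounds plus 3 SD, cut at about 30% in these data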;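 note: inhibitors block probe labeling of enzyme so polarization drops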
PAFAH1B3 inh: PAFAH1B3 (human) inhibition; inhibition, % at 3.39 µM; 0.28% of 340,000 active; Q15102; recombinant PAFAH1B3, FP-rhodamine probe, fluorescence polarization; AID 492972;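 active = inhibition above the screen-wide average of all tested compounds plus 3 SD, cut at about 25% in these data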
Target sequence (Q15102 whole entry, looked up): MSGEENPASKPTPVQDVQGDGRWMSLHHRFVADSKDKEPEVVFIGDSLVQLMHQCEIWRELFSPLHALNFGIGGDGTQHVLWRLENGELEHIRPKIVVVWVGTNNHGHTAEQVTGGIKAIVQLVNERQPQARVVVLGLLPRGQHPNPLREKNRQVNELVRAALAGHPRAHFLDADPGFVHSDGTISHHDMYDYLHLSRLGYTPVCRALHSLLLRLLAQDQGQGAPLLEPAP
LYPLA1 counter: counter-screen for PME1 inhibitors: inhibitors of human LYPLA1; recombinant LYPLA1, FP-Rh probe fluorescence polarization; inhibition, % at 5.9 µM; 0.16% of 320,000 active;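 active = inhibition above the mean of all tested compounds plus 3 SD, set per campaign, cut at about 14% in these data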;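 note: inhibitors block serine hydrolase probe labeling of LYPLA1 so polarization falls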
PAFAH1B2 FP inh: PAFAH1B2 (human) inhibition | P68402 | recombinant PAFAH1B2, FP-rhodamine activity probe, fluorescence polarization | inhibition, % at 3.39 µM | 1.2% of 340,000 active | AID 492953;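 active = inhibition above the mean of all tested compounds plus 3 SD, cut at about 24% in these data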
LYPLA2 inh: blocks human lysophospholipase 2, a PME1 counter-screen. inhibition, % at 5.9 µM. recombinant LYPLA2, FP-Rh probe fluorescence polarization. O95372. 0.38% of 320,000 active;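 active = inhibition above the screen-wide mean plus 3 SD, limit set per campaign, cut at about 26% in these data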
pPAFAH FP inh: pPAFAH (human) enzyme inhibition | Q13093 | recombinant pPAFAH, FP-rhodamine probe fluorescence polarization | inhibition, % at 3.39 µM | 1.5% of 330,000 active | AID 463082;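 active = inhibition above the mean inhibition across the screen plus 3 SD, cut at about 25% in these data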;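 note: inhibitors block binding of the rhodamine activity-based probe so polarization drops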
Target sequence (Q13093 whole entry, looked up): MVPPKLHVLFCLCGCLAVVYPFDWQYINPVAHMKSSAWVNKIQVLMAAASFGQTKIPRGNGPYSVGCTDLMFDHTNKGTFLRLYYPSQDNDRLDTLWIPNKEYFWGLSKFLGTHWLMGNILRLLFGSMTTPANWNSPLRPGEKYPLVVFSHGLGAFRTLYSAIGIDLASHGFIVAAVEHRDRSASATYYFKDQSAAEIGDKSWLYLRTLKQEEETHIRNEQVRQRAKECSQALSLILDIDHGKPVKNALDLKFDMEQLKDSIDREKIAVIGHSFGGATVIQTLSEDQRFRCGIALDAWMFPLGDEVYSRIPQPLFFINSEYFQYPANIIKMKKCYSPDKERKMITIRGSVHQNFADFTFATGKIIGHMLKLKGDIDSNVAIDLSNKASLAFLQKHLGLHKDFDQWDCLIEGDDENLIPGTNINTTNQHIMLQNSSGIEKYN
LYPLA2 confirm: counter-screen for PME1 inhibitors: confirmation of human LYPLA2 inhibitors. shares compounds with LYPLA2 inh. recombinant LYPLA2, FP-Rh probe fluorescence polarization. inhibition, % at 5.9 µM. 72% of 1,100 active. AID 2232;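 active = mean inhibition across replicates above the hit cutoff set in the primary screen, cut at about 26% in these data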;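 note: blocked labeling of the enzyme by serine hydrolase FP-Rh probe lowers polarization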
pPAFAH confirm: confirmation of human plasma PAF acetylhydrolase (pPAFAH) inhibitors. shares compounds with pPAFAH FP inh. recombinant pPAFAH, FP-Rh probe fluorescence polarization. inhibition, % at 3.39 µM. 72% of 2,300 active;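 active = mean inhibition of the triplicate above the hit cutoff set for the earlier primary screen, cut at about 25% in these data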
PAFAH2 FP conf: PAFAH2 (human) inhibition, confirmed; recombinant PAFAH2, FP-rhodamine activity probe, fluorescence polarization; inhibition, % at 3.39 µM; AID 493030; shares compounds with PAFAH2 FP inh; 65% of 2,300 active;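 active = mean inhibition over three repeats above a set limit taken from the earlier primary screen, cut at about 30% in these data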;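 note: inhibitor blocks binding of rhodamine activity probe so polarization falls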
PAFAH1B3 conf FP: PAFAH1B3 (human) inhibition, confirmed. inhibition, % at 3.39 µM. 30% of 390 active. shares compounds with PAFAH1B3 inh. recombinant PAFAH1B3, FP-Rh activity-based probe, fluorescence polarization;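 active = average inhibition over triplicate runs above the hit cutoff set in the earlier primary screen, cut at about 25% in these data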
Large screens that a line does not name were inactive (follow-up assays come after a bar, where shown).

O=C(CCN1C(=O)/C(=C/c2ccco2)SC1=S)Nc1ccc(O)cc1C(=O)O	none (no result: LYPLA1 counter, LYPLA2 inh, pPAFAH FP inh)
Cc1ccc(C)c(NS(=O)(=O)c2ccc(OCC(=O)NCc3ccco3)cc2)c1	pPAFAH FP inh 39.3 | pPAFAH confirm inactive
CCOC(=O)C1(C)C=C(Nc2ccc(O)cc2)C(=O)N1c1ccc(O)cc1 (stereo unspecified)	pPAFAH FP inh 70.1 | pPAFAH confirm inactive
O=C1CC(c2cccc([N+](=O)[O-])c2)c2cc3c(cc2N1)CCC3 (stereo unspecified)	none
COc1ccc(NC(=O)N(C)C[C@H]2Oc3ccc(NS(=O)(=O)c4ccc(F)cc4)cc3C(=O)N([C@H](C)CO)C[C@@H]2C)cc1	none (no result: LYPLA1 counter, LYPLA2 inh)
Oc1ccc(-c2csc(Nc3ccccn3)n2)cc1O	pPAFAH FP inh 40.5 | pPAFAH confirm 31.8
COc1ccc(-n2c(C)cc(C(=O)Cn3nnc4ccccc4c3=O)c2C)cc1	PAFAH2 FP inh 72.6, LYPLA2 inh 26.8 | LYPLA2 confirm inactive | PAFAH2 FP conf inactive
O=C1C(Cl)=C(N2CCC(C(=O)O)CC2)C(=O)c2ccccc21	PAFAH1B3 inh 41.3, LYPLA2 inh 40.0 | LYPLA2 confirm 37.3 | PAFAH1B3 conf FP 32.1
CC(=O)Nc1ccc(NS(=O)(=O)c2cc(-c3cnc(C4CC4)o3)ccc2C)cc1	none
Cc1ccc([N+](=O)[O-])cc1NC(=O)Cc1ccc(F)cc1	none
O=C(NCCCN1CCCC1=O)c1ccc2c(=O)n(Cc3ccco3)c(=S)[nH]c2c1	none
C/C(=N/OC(=O)c1c(F)cccc1F)c1nccs1	none
Cc1ccc(NC(=O)CCC(=O)OCC(=O)c2ccc(Oc3ccc([N+](=O)[O-])cc3)cc2)cc1	none
C/C(=N/OC(=O)C1CC1)c1cc(-c2ccc(Cl)cc2)no1	PAFAH2 FP inh 72.9, LYPLA2 inh 37.4 | LYPLA2 confirm inactive | PAFAH2 FP conf 61.5
COc1ccc(C(=O)O/N=C(\C)c2nccs2)cc1	PAFAH2 FP inh 67.0, LYPLA2 inh 30.3 | LYPLA2 confirm 29.1 | PAFAH2 FP conf 59.6
O=S(=O)(Nc1ncccn1)c1ccc(NC(=S)Nc2cccc(Cl)c2)cc1	none (no result: PAFAH2 FP inh, PAFAH1B3 inh, PAFAH1B2 FP inh)
Cc1ccccc1OCC(=O)Nc1ccc(N2CCN(C(=O)c3ccco3)CC2)cc1	none
CCOC(=O)c1ccc(N2CCN(c3ccccc3F)CC2)c(NC(=O)Nc2ccccc2)c1	none
CCOC(=O)N1CCN(S(=O)(=O)c2ccc(C(=O)NNc3nc4ccc(Cl)cc4s3)cc2)CC1	pPAFAH FP inh 38.5 | pPAFAH confirm 38.5
CC[C@@H]1C=C(C(=O)O)[C@H](c2ccc(C)cc2)N1S(=O)(=O)c1ccc(C)cc1	none (no result: LYPLA1 counter, LYPLA2 inh)
CCN(CC)c1ccc(/C=N/NC(=O)c2cccc(S(=O)(=O)Nc3ccccc3OC)c2)c(O)c1	pPAFAH FP inh 47.7 | pPAFAH confirm 65.2
Cc1ccc(-c2cc(-c3ccco3)c(C#N)c(=O)[nH]2)cc1	pPAFAH FP inh 34.8 | pPAFAH confirm inactive
Cc1cc(C(C)(C)C)oc1C(=O)N1CCN(C(=O)c2oc(C(C)(C)C)cc2C)CC1	none (no result: LYPLA1 counter, LYPLA2 inh, pPAFAH FP inh)
CCCCn1c(N)c(N(CCC(C)C)C(=O)C2CSC3(C)CCC(=O)N23)c(=O)[nH]c1=O (stereo unspecified)	none
C(=C\c1ccco1)/C1=NN(c2ccccc2)C(c2ccco2)C1 (stereo unspecified)	pPAFAH FP inh 39.6 | pPAFAH confirm inactive
COc1ccc(OC)c(CN2CCCC(C(=O)c3ccccc3SC)C2)c1 (stereo unspecified)	pPAFAH FP inh 57.7 | pPAFAH confirm inactive
CCC(CO)Oc1cc(NCc2ccccc2)c2ncn(C(C)C)c2c1 (stereo unspecified)	none (no result: LYPLA1 counter, LYPLA2 inh)
COc1ccc(CNC(=O)C(c2ccco2)N(C(=O)CNS(=O)(=O)c2ccccc2)c2ccccc2C)cc1 (stereo unspecified)	pPAFAH FP inh 46.5 | pPAFAH confirm 51.5
Cc1cc(C(=O)N2CCCC(N3CCN(c4cccc(Cl)c4)CC3)C2)nc(C)n1 (stereo unspecified)	none
COc1ccccc1NC(=O)CSc1nc(O)cc(=O)n1-c1ccccc1OC	pPAFAH FP inh 42.6 | pPAFAH confirm inactive
O=C(CSc1nc(-c2ccco2)cc(C(F)(F)F)n1)NCCCn1ccnc1	none
O=c1c(-c2c(O)cc(O)c3c(=O)cc(-c4ccc(O)cc4)oc23)c(-c2ccc(O)cc2)oc2cc(O)cc(O)c12	PAFAH1B3 inh 43.9, pPAFAH FP inh 66.0 | pPAFAH confirm 68.4
Cc1csc(=Nc2ccc(S(=O)(=O)N3CCOCC3)cc2)n1Cc1ccco1	pPAFAH FP inh 46.2 | pPAFAH confirm inactive
O=C(ON=C1CCN(c2ccc([N+](=O)[O-])cc2)CC1)c1ccccc1	PAFAH2 FP inh 90.0, LYPLA2 inh 36.6 | LYPLA2 confirm 35.4 | PAFAH2 FP conf 86.4
COc1cc(C=O)ccc1OCCOCCOc1cc(C)ccc1Cl	none
Cc1cc(-c2nnc(SCC(=O)Nc3nc(-c4ccc(Cl)cc4)cs3)o2)no1	pPAFAH FP inh 41.6 | pPAFAH confirm inactive
CN(C)S(=O)(=O)c1cccc(COC(=O)c2cnccn2)c1	none
O=C(O)/C=C/c1cccc(NC(=O)c2ccc(Cl)cc2)c1	none
Cc1ccc(C(=O)NCC(=O)OCC(=O)Nc2ccc(Cl)cc2C(F)(F)F)cc1C	none
O=C1CC(c2ccccc2)N1c1ccccc1 (stereo unspecified)	none
CC(=O)c1ccc(N2CCN(C(=O)c3ccc(Cn4c(=S)[nH]c5ccc(N6CCOCC6)cc5c4=O)cc3)CC2)cc1	LYPLA2 inh 44.0, pPAFAH FP inh 49.2 | LYPLA2 confirm 34.4 | pPAFAH confirm inactive
Cc1ccnc(Nc2nc(-c3ccc(O)c(O)c3)cs2)c1	pPAFAH FP inh 40.5 | pPAFAH confirm 29.6
N#CC(C#N)=C(N)/C(C#N)=C/c1cc(O)c(O)c(O)c1	PAFAH2 FP inh 35.4, PAFAH1B3 inh 38.7, PAFAH1B2 FP inh 33.5, pPAFAH FP inh 38.9 | pPAFAH confirm 59.9
CCc1ccc(C(=O)NNC(=O)c2cccc(S(=O)(=O)N3CCN(C)CC3)c2)cc1	none (no result: LYPLA1 counter, LYPLA2 inh, pPAFAH FP inh)

Source: PubChem BioAssay (The Scripps Research Institute Molecular Screening Center)
